Experimental data as given in the supplement of paper PMC8007513.
Counter-ions that a name gives are not always drawn. ± gives the standard error. Hit rate of the full screen: of about 1,300 compounds, about 130 (10%) showed an effect of 50% or more. This is one part of a sample in which strong results are shown more often than they occur.

Tested on: Trichoderma virens ATCC 9645
Assay: growth yield (OD600) with compound + IPBC relative to untreated control; higher = less growth inhibition
Conditions: compound concentration: 100 uM, IPBC concentration: 200 ng/ml
Summary of the method: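 Trichoderma virens ATCC 9645 spores from 7-day potato dextrose agar plates were suspended in potato dextrose broth at 15,000 spores ml^−1. Aliquots of 100 μl with library compounds at 100 μM final, with or without a co-applied biocide at 200 ng ml^−1, were grown in 96-well plates at 30 °C. OD600 was read at 40 h and 72 h on a BioTek EL800. Growth is expressed relative to the control without either agent, as means of duplicate screens.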

CCOc1ccccc1OCC1CNCCO1 (stereo not drawn) [Viloxazine hydrochloride] + CCCCNC(=O)OCC#CI [3-iodo-2-propynyl butylcarbamate (IPBC)]
growth yield (40 h): 103 ± 19%
growth yield (72 h): 102 ± 14%

CC(C)(C)C(=O)OCOC(=O)[C@@H]1N2C(=O)[C@@H](/N=C/N3CCCCCC3)[C@H]2SC1(C)C [Pivmecillinam hydrochloride] + CCCCNC(=O)OCC#CI [3-iodo-2-propynyl butylcarbamate (IPBC)]
growth yield (40 h): 57.8 ± 4.5%
growth yield (72 h): 77.2 ± 3.1%

Clc1cccc(Cl)c1NC1=NCCN1 [Clonidine hydrochloride] + CCCCNC(=O)OCC#CI [3-iodo-2-propynyl butylcarbamate (IPBC)]
growth yield (40 h): 92.9 ± 5.6%
growth yield (72 h): 99.2 ± 4.4%

CC(C(=O)O)c1cccc(C(=O)c2ccccc2)c1 (stereo not drawn) [Ketoprofen] + CCCCNC(=O)OCC#CI [3-iodo-2-propynyl butylcarbamate (IPBC)]
growth yield (40 h): 74 ± 0.95%
growth yield (72 h): 86.4 ± 1.5%

C=CC[N@@+]12CC[C@@]34c5ccccc5N5/C=C6/[C@H]7C[C@H]8[C@@]9(CC[N@@+]8(CC=C)C/C7=C/CO)c7ccccc7N(/C=C(/[C@@H](C[C@@H]31)/C(=C\CO)C2)[C@H]54)[C@@H]69 [Alcuronium chloride] + CCCCNC(=O)OCC#CI [3-iodo-2-propynyl butylcarbamate (IPBC)]
growth yield (40 h): 6.83 ± 0.16%
growth yield (72 h): 35.4 ± 3.4%

C[C@]12COC(=O)C[C@@H]1CC[C@@H]1[C@@H]2CC[C@@]2(C)[C@H]1CC[C@]2(C)O [Oxandrolone] + CCCCNC(=O)OCC#CI [3-iodo-2-propynyl butylcarbamate (IPBC)]
growth yield (40 h): 102.8 ± 0.79%
growth yield (72 h): 101.8 ± 0.94%

C[C@]12CC[C@H]3C(=CCc4cc(O)ccc43)[C@@H]1CCC2=O [Equilin] + CCCCNC(=O)OCC#CI [3-iodo-2-propynyl butylcarbamate (IPBC)]
growth yield (40 h): 82.4 ± 17%
growth yield (72 h): 86.8 ± 9%

O=C(O)COCCN1CCN(C(c2ccccc2)c2ccc(Cl)cc2)CC1 (stereo not drawn) [Cetirizine dihydrochloride] + CCCCNC(=O)OCC#CI [3-iodo-2-propynyl butylcarbamate (IPBC)]
growth yield (40 h): 88.5 ± 6.8%
growth yield (72 h): 93.8 ± 3.8%

CC1CCc2cc(F)cc3c(=O)c(C(=O)O)cn1c23 (stereo not drawn) [Flumequine] + CCCCNC(=O)OCC#CI [3-iodo-2-propynyl butylcarbamate (IPBC)]
growth yield (40 h): 78.63 ± 0.16%
growth yield (72 h): 97.12 ± 0.84%

Clc1ccccc1C(c1ccccc1)(c1ccccc1)n1ccnc1 [Clotrimazole] + CCCCNC(=O)OCC#CI [3-iodo-2-propynyl butylcarbamate (IPBC)]
growth yield (40 h): 5.08 ± 0.32%
growth yield (72 h): 3.46 ± 0.1%

Cc1ccnc(NS(=O)(=O)c2ccc(N)cc2)n1 [Sulfamerazine] + CCCCNC(=O)OCC#CI [3-iodo-2-propynyl butylcarbamate (IPBC)]
growth yield (40 h): 88.2 ± 6.2%
growth yield (72 h): 90.9 ± 4.7%

CN1CCN(C(c2ccccc2)c2ccccc2)CC1 [Cyclizine hydrochloride] + CCCCNC(=O)OCC#CI [3-iodo-2-propynyl butylcarbamate (IPBC)]
growth yield (40 h): 82.6 ± 1.3%
growth yield (72 h): 87.6 ± 2%

C(=C\c1ccccc1)/CN1CCN(C(c2ccccc2)c2ccccc2)CC1 [Cinnarizine] + CCCCNC(=O)OCC#CI [3-iodo-2-propynyl butylcarbamate (IPBC)]
growth yield (40 h): 34.9 ± 5.1%
growth yield (72 h): 93.1 ± 4%

NC(CO)C(=O)NNCc1ccc(O)c(O)c1O (stereo not drawn) [Benserazide hydrochloride] + CCCCNC(=O)OCC#CI [3-iodo-2-propynyl butylcarbamate (IPBC)]
growth yield (40 h): 63.9 ± 0.64%
growth yield (72 h): 75.2 ± 0.52%

CC(=O)NC1CCSC1=O (racemic) [N-Acetyl-DL-homocysteine Thiolactone] + CCCCNC(=O)OCC#CI [3-iodo-2-propynyl butylcarbamate (IPBC)]
growth yield (40 h): 95.8 ± 7.8%
growth yield (72 h): 96.3 ± 7.8%

CC(NCCC(c1ccccc1)c1ccccc1)c1ccccc1 (stereo not drawn) [Fendiline hydrochloride] + CCCCNC(=O)OCC#CI [3-iodo-2-propynyl butylcarbamate (IPBC)]
growth yield (40 h): 70.37 ± 0.16%
growth yield (72 h): 93.7 ± 1.4%

CCN(CC)C(=O)Nc1ccc(OCC(O)CNC(C)(C)C)c(C(C)=O)c1 (stereo not drawn) [Celiprolol hydrochloride] + CCCCNC(=O)OCC#CI [3-iodo-2-propynyl butylcarbamate (IPBC)]
growth yield (40 h): 87 ± 5.7%
growth yield (72 h): 92.2 ± 3.9%

CC(C(=O)O)c1cccc(Oc2ccccc2)c1 (stereo not drawn) [Fenoprofen calcium salt dihydrate] + CCCCNC(=O)OCC#CI [3-iodo-2-propynyl butylcarbamate (IPBC)]
growth yield (40 h): 73.9 ± 12%
growth yield (72 h): 84 ± 9.1%

CN[C@@H]1[C@@H](O)[C@@H](O[C@@H]2[C@@H](O)[C@H](O[C@H]3O[C@H](CN)CC[C@H]3N)[C@@H](N)C[C@H]2N)OC[C@]1(C)O.CN[C@@H]1[C@@H](O)[C@@H](O[C@@H]2[C@@H](O)[C@H](O[C@H]3O[C@H]([C@@H](C)N)CC[C@H]3N)[C@@H](N)C[C@H]2N)OC[C@]1(C)O.CN[C@@H]1[C@@H](O)[C@@H](O[C@@H]2[C@@H](O)[C@H](O[C@H]3O[C@H]([C@@H](C)NC)CC[C@H]3N)[C@@H](N)C[C@H]2N)OC[C@]1(C)O [Gentamicine sulfate] + CCCCNC(=O)OCC#CI [3-iodo-2-propynyl butylcarbamate (IPBC)]
growth yield (40 h): 98.3 ± 7.5%
growth yield (72 h): 101 ± 4.4%

CC(C(=O)O)c1ccc(-c2ccccc2)c(F)c1 (stereo not drawn) [Flurbiprofen] + CCCCNC(=O)OCC#CI [3-iodo-2-propynyl butylcarbamate (IPBC)]
growth yield (40 h): 43.4 ± 3.3%
growth yield (72 h): 76.9 ± 2%

CC1OC(OC2/C=C/C=C/C=C/C=C/CC/C=C/C=C/[C@H](C)[C@@H](O)[C@@H](C)[C@H](C)OC(=O)CC(O)CC(O)CC(O)CCC(O)C(O)C[C@]3(O)CC(O)C(C(=O)O)C(C2)O3)C(O)C(N)C1O (stereo partly drawn) [Nystatine] + CCCCNC(=O)OCC#CI [3-iodo-2-propynyl butylcarbamate (IPBC)]
growth yield (40 h): 50.5 ± 2.5%
growth yield (72 h): 104 ± 2.3%

OCCOCCN1CCN(C(c2ccccc2)c2ccc(Cl)cc2)CC1 (stereo not drawn) [Hydroxyzine dihydrochloride] + CCCCNC(=O)OCC#CI [3-iodo-2-propynyl butylcarbamate (IPBC)]
growth yield (40 h): 76.08 ± 0.16%
growth yield (72 h): 95.9 ± 2.5%

C[C@@H]1C[C@@H]([C@H](O)CC2CC(=O)NC(=O)C2)C(=O)[C@@H](C)C1 [Cycloheximide] + CCCCNC(=O)OCC#CI [3-iodo-2-propynyl butylcarbamate (IPBC)]
growth yield (40 h): 34.3 ± 2.9%
growth yield (72 h): 85.7 ± 3.2%

COC(=O)[C@H]1[C@H]2C[C@@H]3c4[nH]c5cc(OC)ccc5c4CCN3C[C@H]2C[C@@H](OC(=O)c2cc(OC)c(OC)c(OC)c2)[C@@H]1OC [Reserpine] + CCCCNC(=O)OCC#CI [3-iodo-2-propynyl butylcarbamate (IPBC)]
growth yield (40 h): 102 ± 3.2%
growth yield (72 h): 104 ± 2%

CNCCC(Oc1ccc(C(F)(F)F)cc1)c1ccccc1 (stereo not drawn) [Fluoxetine hydrochloride] + CCCCNC(=O)OCC#CI [3-iodo-2-propynyl butylcarbamate (IPBC)]
growth yield (40 h): 71.8 ± 4.8%
growth yield (72 h): 96.9 ± 2.9%

CCC(C)(C)c1ccc(CC(C)CN2C[C@@H](C)O[C@@H](C)C2)cc1 (stereo partly drawn) [Amorolfine hydrochloride] + CCCCNC(=O)OCC#CI [3-iodo-2-propynyl butylcarbamate (IPBC)]
growth yield (40 h): 3.97 ± 0.16%
growth yield (72 h): 2.94 ± 0.21%

CCN1CCCC1CNC(=O)c1cc(S(N)(=O)=O)ccc1OC (stereo not drawn) [Sulpiride] + CCCCNC(=O)OCC#CI [3-iodo-2-propynyl butylcarbamate (IPBC)]
growth yield (40 h): 86.41 ± 0.32%
growth yield (72 h): 90.3 ± 0.94%

Cn1ccnc1S [Methimazole] + CCCCNC(=O)OCC#CI [3-iodo-2-propynyl butylcarbamate (IPBC)]
growth yield (40 h): 120 ± 16%
growth yield (72 h): 111 ± 12%

CCC(=O)O[C@]1(C(=O)CCl)[C@@H](C)C[C@H]2[C@@H]3CCC4=CC(=O)C=C[C@]4(C)[C@@]3(F)[C@@H](O)C[C@@]21C [Clobetasol propionate] + CCCCNC(=O)OCC#CI [3-iodo-2-propynyl butylcarbamate (IPBC)]
growth yield (40 h): 109 ± 7.2%
growth yield (72 h): 106 ± 4.7%

CN[C@@H]1[C@H](O)[C@H](NC)[C@H]2O[C@@]3(O)C(=O)C[C@@H](C)O[C@H]3O[C@@H]2[C@H]1O [Spectinomycin dihydrochloride] + CCCCNC(=O)OCC#CI [3-iodo-2-propynyl butylcarbamate (IPBC)]
growth yield (40 h): 104 ± 13%
growth yield (72 h): 103 ± 8%

Cc1oncc1C(=O)Nc1ccc(C(F)(F)F)cc1 [Leflunomide] + CCCCNC(=O)OCC#CI [3-iodo-2-propynyl butylcarbamate (IPBC)]
growth yield (40 h): 40.2 ± 3%
growth yield (72 h): 82 ± 1.5%

C[C@@H]1[C@H](O)[C@@H](C)/C=C/C=C/C=C/C=C/C=C/C=C/C=C/[C@H](O[C@@H]2O[C@H](C)[C@@H](O)[C@H](N)[C@@H]2O)C[C@@H]2O[C@](O)(C[C@@H](O)C[C@@H](O)[C@H](O)CC[C@@H](O)C[C@@H](O)CC(=O)O[C@H]1C)C[C@H](O)[C@H]2C(=O)O [Amphotericin B] + CCCCNC(=O)OCC#CI [3-iodo-2-propynyl butylcarbamate (IPBC)]
growth yield (40 h): 37.3 ± 4.6%
growth yield (72 h): 92.61 ± 0.73%

Fc1ccc(C(c2ccc(F)cc2)N2CCN(C/C=C/c3ccccc3)CC2)cc1 [Flunarizine dihydrochloride] + CCCCNC(=O)OCC#CI [3-iodo-2-propynyl butylcarbamate (IPBC)]
growth yield (40 h): 3.81 ± 0.32%
growth yield (72 h): 3.78 ± 0.42%

COc1ccc(CN2CCN(C(c3ccc(F)cc3)c3ccc(F)cc3)CC2)c(OC)c1OC [Lomerizine hydrochloride] + CCCCNC(=O)OCC#CI [3-iodo-2-propynyl butylcarbamate (IPBC)]
growth yield (40 h): 71.8 ± 5.7%
growth yield (72 h): 97.4 ± 4.9%
